Measured values from PMC4336329 (PLoS ONE, 2015).
Screen size: about 310,000 compounds; about 2,200 (0.71%) showed an effect of 50% or more. The effect is printed as a negative number. This is one part of a sample in which strong results are shown more often than they occur.

These compounds were tested against human ether-à-go-go-related gene (hERG) potassium channel (human, UniProt Q12809) (assay: primary screen, population patch clamp on CHO cells stably expressing hERG; higher = less effect of the substance).
Chain of human ether-à-go-go-related gene (hERG) potassium channel (Q12809 whole entry, looked up): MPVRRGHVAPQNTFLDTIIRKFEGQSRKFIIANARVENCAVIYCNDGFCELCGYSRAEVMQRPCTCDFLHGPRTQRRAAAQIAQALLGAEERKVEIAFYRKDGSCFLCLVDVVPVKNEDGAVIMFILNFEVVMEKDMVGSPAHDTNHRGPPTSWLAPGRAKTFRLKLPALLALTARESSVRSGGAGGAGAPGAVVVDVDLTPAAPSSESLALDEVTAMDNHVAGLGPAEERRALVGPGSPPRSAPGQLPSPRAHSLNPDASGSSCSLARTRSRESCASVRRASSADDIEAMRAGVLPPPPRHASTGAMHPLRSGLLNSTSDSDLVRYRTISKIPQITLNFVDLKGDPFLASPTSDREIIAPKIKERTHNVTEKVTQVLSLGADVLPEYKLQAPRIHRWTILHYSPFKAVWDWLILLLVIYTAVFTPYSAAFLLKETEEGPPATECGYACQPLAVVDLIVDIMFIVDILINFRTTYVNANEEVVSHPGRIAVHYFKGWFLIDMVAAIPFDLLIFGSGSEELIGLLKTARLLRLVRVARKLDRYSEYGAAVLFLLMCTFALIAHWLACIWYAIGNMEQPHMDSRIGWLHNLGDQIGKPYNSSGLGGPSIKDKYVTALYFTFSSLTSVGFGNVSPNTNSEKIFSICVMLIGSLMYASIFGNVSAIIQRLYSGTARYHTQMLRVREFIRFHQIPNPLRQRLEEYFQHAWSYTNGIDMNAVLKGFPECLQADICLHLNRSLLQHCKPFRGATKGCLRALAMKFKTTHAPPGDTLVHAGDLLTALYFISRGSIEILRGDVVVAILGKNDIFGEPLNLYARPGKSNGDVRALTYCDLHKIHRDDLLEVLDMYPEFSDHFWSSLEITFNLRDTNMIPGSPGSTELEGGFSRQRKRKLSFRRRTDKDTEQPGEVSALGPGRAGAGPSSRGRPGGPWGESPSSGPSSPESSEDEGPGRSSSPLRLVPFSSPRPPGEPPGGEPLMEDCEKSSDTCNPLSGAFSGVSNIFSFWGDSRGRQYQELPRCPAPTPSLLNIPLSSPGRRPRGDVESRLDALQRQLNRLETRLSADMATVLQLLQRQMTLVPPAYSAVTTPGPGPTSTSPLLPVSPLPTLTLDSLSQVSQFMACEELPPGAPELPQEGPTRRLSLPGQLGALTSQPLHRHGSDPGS

First: CCOC(=O)c1c(NC(=O)c2cc(CC(C)C)on2)sc(C(C)=O)c1C
Second: CCOc1cc(C2C(C(=O)OCC(C)C)=C(C)N=C3SCCC(=O)N32)ccc1OC(C)=O (stereo not drawn)
The “hERG current change (%, negative = inhibition) at 1uM” value of the first is higher: 12.5% for the first, -0.245% for the second.

First: CC(C)CN(C(=O)COC(=O)c1cnc(Cl)c(Cl)c1)c1c(N)n(Cc2ccccc2)c(=O)[nH]c1=O
Second: CCCCN(C(=O)COC(=O)c1ccc(C=O)cc1)c1c(N)n(CCC)c(=O)[nH]c1=O
The “hERG current change (%, negative = inhibition) at 1uM” value of the first is lower: 8.68% for the first, 11% for the second.

First: COc1ccc(-c2n[nH]c(C)c2-c2ccc(Cl)cc2)c(O)c1
Second: CCOC(=O)c1cc(-c2ccc(Cl)cc2)nc2c1c(C)nn2CCC#N
The “hERG current change (%, negative = inhibition) at 1uM” value of the first is lower: 10.2% for the first, 10.9% for the second.

Compared with `CCOC(=O)CSc1nc(Cc2ccccc2)nc2ccccc12`, `COCCNc1nc(SCC(=O)N2CCN(c3ccccc3)CC2)nc2ccccc12` is lower in “hERG current change (%, negative = inhibition) at 1uM” value: 3.08% for the first, -94.4% for the second.

First: Cn1nc(C(F)(F)F)c2cc(C(=O)N3CCOCC3)sc21
Second: O=C(c1cccs1)N1CCN(C(=O)N2CCOCC2)CC1
The “hERG current change (%, negative = inhibition) at 1uM” value of the first is lower: 5.87% for the first, 15.2% for the second.

First: COc1ccccc1N1CCN(C2CCCN(C(=O)CCC(=O)N(C)C)C2)CC1 (stereo not drawn)
Second: COc1ccccc1N1CCN(C(=O)CSc2nc3ccccc3nc2N2CCCCC2)CC1
The “hERG current change (%, negative = inhibition) at 1uM” value of the first is lower: -3.24% for the first, 16.5% for the second.

Compared with `CCCC(=O)NC(=S)Nc1ccc(NC(=O)c2cccs2)cc1`, `COc1cccc(NC(=S)NCc2cccnc2)c1` is higher in “hERG current change (%, negative = inhibition) at 1uM” value: -3.11% for the first, 11.1% for the second.

Going from `Cc1cc(=O)[nH]c(SCC(=O)c2ccc(C)c(C)c2)n1` to `Cc1cc(C)c[n+](CC(=O)c2ccc(C)c([N+](=O)[O-])c2)c1.[Br-]`, the “hERG current change (%, negative = inhibition) at 1uM” value falls from 18.1% to 4.61%.

Compared with `CC(=O)c1ccc(Nc2c3c(c(C#N)c4nc5ccccc5n24)CCC3)cc1`, `N#Cc1c2c(c(Nc3ccc(O)cc3)n3c1nc1ccccc13)CCC2` is higher in “hERG current change (%, negative = inhibition) at 1uM” value: -67% for the first, 11.7% for the second.

Compared with `N#Cc1c2c(c(Nc3ccccc3)n3c1nc1ccccc13)CCC2`, `Br.c1ccc(C2CNCc3c2ccc2ccccc32)cc1` (stereo not drawn) is lower in “hERG current change (%, negative = inhibition) at 1uM” value: 10.4% for the first, 1.84% for the second.

Going from `CC(C1CC1)N(Cc1ccccc1)C(=S)Nc1ccccc1Cl` (stereo not drawn) to `O=C(O)c1cn(Cc2ccccc2)c2ccccc2c1=O`, the “hERG current change (%, negative = inhibition) at 1uM” value falls from 3.13% to -43.6%.

Going from `COc1cccc(-c2noc(CCC(=O)NC3CCCCC3)n2)c1` to `COc1ccc(C(=O)C2CCCN(C(=O)CCc3ccccn3)C2)c(C)c1` (stereo not drawn), the “hERG current change (%, negative = inhibition) at 1uM” value rises from 0.894% to 9.98%.

First: COCCNC(=O)CSc1nc2ccccc2c(=O)n1CCC(=O)N1CCN(c2ccccc2)CC1
Second: O=C(CSc1nc2ccccc2c(=O)[nH]1)N1CCN(c2ccccc2)CC1
The “hERG current change (%, negative = inhibition) at 1uM” value of the first is lower: 6.84% for the first, 12.9% for the second.

Compared with `COc1ccccc1N1CCN(C(=O)CSc2nnc3c4ccccc4nc(Cc4ccccc4)n23)CC1`, `COCCNc1nc(SCC(=O)N2CCN(c3ccccc3OC)CC2)nc2ccccc12` is lower in “hERG current change (%, negative = inhibition) at 1uM” value: -1.26% for the first, -92.9% for the second.

Going from `COc1cc2ccccc2cc1C(=O)N1CC(C)CC(C)C1` (stereo not drawn) to `COc1ccc(C(=O)C2CCCN(Cc3ccccn3)C2)c(OC)c1` (stereo not drawn), the “hERG current change (%, negative = inhibition) at 1uM” value rises from -3.89% to -3.83%.

Going from `CCOC(=O)N/N=C/c1cccnc1` to `CCOC(=O)C1CCN(C/C=C/c2ccccc2)CC1`, the “hERG current change (%, negative = inhibition) at 1uM” value falls from 5% to 4.64%.

Compared with `CCC(=O)N1CCN(c2nc(C)nc3sc(C)c(C)c23)CC1`, `Cc1nc(N2CCN(C(=O)CCC(=O)O)CC2)c2c(C)c(C)sc2n1` is higher in “hERG current change (%, negative = inhibition) at 1uM” value: -54% for the first, -4.32% for the second.

Compared with `Cc1nc(N2CCN(C(=O)COc3ccccc3)CC2)c2c(C)c(C)sc2n1.Cl`, `Cc1ccccc1N1CCN(Cc2nc(Cc3ccccc3)no2)CC1` is higher in “hERG current change (%, negative = inhibition) at 1uM” value: -29.3% for the first, 8.68% for the second.

First: Fc1cccc(Cc2noc(CN3CCC(c4ccncc4)CC3)n2)c1
Second: Fc1cccc(Cc2noc(CN3CCOCC3)n2)c1
The “hERG current change (%, negative = inhibition) at 1uM” value of the first is lower: -1.98% for the first, 10.8% for the second.

Compared with `c1ccc(Cc2noc(CN3CCCN(C4Cc5ccccc5C4)CC3)n2)cc1`, `c1ccc(Cc2noc(CN3CCN(C4CCc5ccccc5C4)CC3)n2)cc1` (stereo not drawn) is lower in “hERG current change (%, negative = inhibition) at 1uM” value: -66% for the first, -76.1% for the second.

Going from `Cc1cccnc1CN1CCN(Cc2nc(Cc3cccc(F)c3)no2)CC1` to `Fc1cccc(Cc2noc(CN3CCN(C4CCc5ccccc5C4)CC3)n2)c1` (stereo not drawn), the “hERG current change (%, negative = inhibition) at 1uM” value falls from 6.2% to -67.5%.

Compared with `O=C(c1ccco1)N1CCCN(Cc2nc(Cc3ccccc3)no2)CC1`, `Fc1cccc(Cc2noc(CN3CCCN(C4Cc5ccccc5C4)CC3)n2)c1` is lower in “hERG current change (%, negative = inhibition) at 1uM” value: 1.8% for the first, -86.9% for the second.

Going from `COc1ccc(Cc2noc(CN3CCN(C4CCc5ccccc5C4)CC3)n2)cc1OC` (stereo not drawn) to `COc1ccc(Cc2noc(CN3CCCN(C4Cc5ccccc5C4)CC3)n2)cc1OC`, the “hERG current change (%, negative = inhibition) at 1uM” value falls from -32% to -44.4%.

Compared with `Fc1cccc(Cc2noc(CN3CCSCC3)n2)c1`, `COc1ccnc2c1c(=O)n(Cc1cccc(F)c1)c(=O)n2C` is lower in “hERG current change (%, negative = inhibition) at 1uM” value: 17.3% for the first, 8.91% for the second.

Compared with `Cc1cc(C)cc(NC(=O)CSc2nnc(CNC(=O)c3ccco3)n2C)c1`, `Cc1nnc(NC(=O)CSc2nnc(CC(=O)Nc3ccccc3C)n2C)s1` is higher in “hERG current change (%, negative = inhibition) at 1uM” value: 14.2% for the first, 17.4% for the second.

First: COc1ccc(C(=O)NCc2nnc(SCC(=O)NCc3ccco3)o2)cc1OC
Second: COc1ccc(Nc2nnc(Cc3ccccc3)c(=O)[nH]2)c(OC)c1
The “hERG current change (%, negative = inhibition) at 1uM” value of the first is higher: 14.2% for the first, 8.03% for the second.

First: COc1cccc(NC(=O)Cn2nc(Cc3cccnc3)c3ccccc3c2=O)c1
Second: COc1cccc(Nc2nnc(Cc3cccnc3)c3ccccc23)c1
The “hERG current change (%, negative = inhibition) at 1uM” value of the first is higher: -8.3% for the first, -83.2% for the second.

First: COc1ccc(Nc2ncnc3ccccc23)c(OC)c1.Cl
Second: COc1ccc(Nc2nnc(Cc3ccncc3)c3ccccc23)c(OC)c1
The “hERG current change (%, negative = inhibition) at 1uM” value of the first is higher: -0.118% for the first, -66.6% for the second.

Compared with `CCN(CC)CCOC(=O)c1cc2cc(COC)ccc2o1.CI`, `CCN(CC)CCCN=Cc1c(O)n(Cc2ccccc2)c(=O)c2ccccc12` is lower in “hERG current change (%, negative = inhibition) at 1uM” value: 9.98% for the first, -77.3% for the second.

Compared with `O=C(CN1C(=O)c2cccnc2Oc2ccc(Cl)cc21)Nc1ccc(F)cc1`, `O=C(O)c1cn(Cc2ccccc2)c2ccc(Cl)cc2c1=O` is lower in “hERG current change (%, negative = inhibition) at 1uM” value: 14.1% for the first, -84.4% for the second.

Compared with `COCCCn1c(Cc2csc(Nc3cccc(Cl)c3)n2)nnc1SCC(=O)OC1CCCCC1`, `COc1ccc(C(=O)C2CCCN(Cc3cccn3-c3ccc(Cl)cn3)C2)c(OC)c1` (stereo not drawn) is lower in “hERG current change (%, negative = inhibition) at 1uM” value: -0.506% for the first, -45.8% for the second.

Compared with `COc1ccc(C2CC(c3cccc(OC)c3OC)n3nnnc3N2)cc1` (stereo not drawn), `COc1ccc(N2C(=O)C(OC(C)=O)C2c2ccc(C)cc2)cc1` (stereo not drawn) is higher in “hERG current change (%, negative = inhibition) at 1uM” value: -4.26% for the first, 7.38% for the second.

Going from `COC(C[C@@H]1O[C@@H]1[C@H](O)COCc1ccccc1)OC` to `CC(O)[C@H]1CNCCN1CCc1cccc2ccccc12` (stereo partly drawn), the “hERG current change (%, negative = inhibition) at 1uM” value falls from 10.5% to 5.81%.

First: Cc1cc(C)c[n+](CC(=O)c2c(C)cc(C)c([N+](=O)[O-])c2C)c1.[Br-]
Second: Cc1cc(C)c[n+](CC(=O)c2ccccc2)c1.[Br-]
The “hERG current change (%, negative = inhibition) at 1uM” value of the first is lower: -52.7% for the first, 20.1% for the second.

Going from `CN1CCN(C(=O)C2CCC(=O)N(Cc3cccc(C(F)(F)F)c3)C2)CC1` (stereo not drawn) to `Cc1ccc(S(=O)(=O)N2CCN(C(=O)CCC(=O)N3CCc4ccccc43)CC2)cc1`, the “hERG current change (%, negative = inhibition) at 1uM” value falls from 6.99% to 3.11%.

First: COc1ccc(C(=O)C2CCCN(Cc3cccn3-c3ccccn3)C2)c(C)c1 (stereo not drawn)
Second: COc1ccc(C(=O)C2CCCN(Cc3cccn3-c3ccccn3)C2)c(OC)c1 (stereo not drawn)
The “hERG current change (%, negative = inhibition) at 1uM” value of the first is lower: -84.8% for the first, -82.9% for the second.

First: COc1ccc(C(=O)C2CCCN(CCO)C2)c(C)c1 (stereo not drawn)
Second: CCOC(=O)C1CCCN(C/C=C/c2ccccc2[N+](=O)[O-])C1 (stereo not drawn)
The “hERG current change (%, negative = inhibition) at 1uM” value of the first is higher: 12.5% for the first, -42.6% for the second.

First: O=C(O)c1cc(NC(=O)c2ccc3c(c2)C(=O)N(Cc2ccccc2)C3=O)cc(C(=O)O)c1
Second: COc1ccc2c(c1)c(=O)c(C(=O)c1ccccc1)cn2Cc1ccccc1
The “hERG current change (%, negative = inhibition) at 1uM” value of the first is higher: 11.7% for the first, -21.1% for the second.

Compared with `COc1cccc(Nc2ncc(C#N)c(N)n2)c1`, `O=C(COC(=O)c1nc(Cl)ccc1Cl)Nc1ncc(Cl)cc1Cl` is higher in “hERG current change (%, negative = inhibition) at 1uM” value: 12.9% for the first, 14.4% for the second.

First: CN(C)CCN=Cc1c(O)n(Cc2ccccc2)c(=O)c2ccccc12
Second: CN(C)CCCN=Cc1c(O)n(Cc2ccccc2)c(=O)c2ccccc12
The “hERG current change (%, negative = inhibition) at 1uM” value of the first is higher: -6.8% for the first, -25.5% for the second.

Compared with `CCOC(=O)C1CCN(C/C=C/c2ccccc2[N+](=O)[O-])CC1`, `CCSc1ccccc1C(=O)N1CCN(c2ccc([N+](=O)[O-])cc2)CC1` is higher in “hERG current change (%, negative = inhibition) at 1uM” value: -57% for the first, -41% for the second.

First: CCCCCn1cc(C(=O)C(=O)N2CCOCC2)c2ccccc21
Second: CCCCCCn1cc(C(=O)O)c(=O)c2ccccc21
The “hERG current change (%, negative = inhibition) at 1uM” value of the first is higher: 7.53% for the first, -84.4% for the second.

Going from `CCCCCCn1cc(C(=O)O)c(=O)c2cc(F)c(N3CCCCC3)cc21` to `COc1ccc2c(c1)Sc1ccccc1N2CCN(C)C.O=C(O)C(=O)O`, the “hERG current change (%, negative = inhibition) at 1uM” value falls from 14% to 2.44%.

With `COc1ccc([C@@H]2Sc3cc(OC)ccc3N(CCN(C(C)C)C(C)C)C(=O)[C@H]2OC(C)=O)cc1.Cl` the “hERG current change (%, negative = inhibition) at 1uM” value was -70%.
